Measurements published in PubChem BioAssay (NCI).
About 83,000 compounds went through this panel and 20% of them were active in at least one assay; those are over-represented in the sample as a whole.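 The test compound was applied at a single concentration to cells in 96-well plates for 48 hours, and percent growth was recorded.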 The source made the active and inactive calls. How the source made its calls: active means growth percent below 10; inactive means the rest.

How the values were obtained:
Test in all cases: NCI-60 one-dose screen, 48 h (100 = growth as untreated, 0 = no growth, -100 = all killed)
HCT-15 colon = tested on: HCT-15 colon
HT29 colon = tested on: HT29 colon
SNB-75 CNS = tested on: SNB-75 CNS
SNB-19 CNS = tested on: SNB-19 CNS
U251 CNS = details: 10 µM unless noted
PC-3 prostate = tested on: PC-3 prostate
SK-MEL-5 melanoma = tested on: SK-MEL-5 melanoma
UACC-62 melanoma = details: 10 µM unless noted
LOX IMVI melanoma = tested on: LOX IMVI melanoma
SK-MEL-28 melanoma = tested on: SK-MEL-28 melanoma
SK-MEL-2 melanoma = tested on: SK-MEL-2 melanoma
EKVX NSCLC = details: 10 µM unless noted
SN12C renal = tested on: SN12C renal
UO-31 renal = details: 10 µM unless noted
TK-10 renal = tested on: TK-10 renal
ACHN renal = details: 10 µM unless noted
A498 renal = tested on: A498 renal
CCRF-CEM leukemia = details: 10 µM unless noted
MOLT-4 leukemia = details: 10 µM unless noted
CAKI-1 renal = details: 10 µM unless noted

Measured: growth

CC(=Nc1ccc(N(C)C)cc1)c1ccccc1
inactive: HCT-15 colon; 10 µM unless noted 68.5% | HT29 colon; 10 µM unless noted 35.2% | SNB-75 CNS; 10 µM unless noted 86% | SNB-19 CNS; 10 µM unless noted 45% | U251 CNS 27.2% | PC-3 prostate; 10 µM unless noted 37.8% | SK-MEL-5 melanoma; 10 µM unless noted 54.6% | UACC-62 melanoma 68% | LOX IMVI melanoma; 10 µM unless noted 60.2% | SK-MEL-28 melanoma; 10 µM unless noted 65.4% | SK-MEL-2 melanoma; 10 µM unless noted 78.4% | EKVX NSCLC 58.6% | SN12C renal; 10 µM unless noted 50.4% | UO-31 renal 55% | TK-10 renal; 10 µM unless noted 72.6% | ACHN renal 59.8% | A498 renal; 10 µM unless noted 70.4% | CCRF-CEM leukemia 52.2% | MOLT-4 leukemia 66.7%

O=C1c2ccccc2C(=O)c2sc(Nc3ccc(Cl)cc3)nc21
inactive: HT29 colon; 10 µM unless noted 92.5% | SNB-75 CNS; 10 µM unless noted 33.1% | SNB-19 CNS; 10 µM unless noted 79.5% | SK-MEL-5 melanoma; 10 µM unless noted 13% | UACC-62 melanoma 18.4% | SK-MEL-2 melanoma; 10 µM unless noted 35.9% | EKVX NSCLC 53.6% | UO-31 renal 21.7% | TK-10 renal; 10 µM unless noted 174% | CAKI-1 renal 75% | A498 renal; 10 µM unless noted 87.3% | CCRF-CEM leukemia 13.1%
active: HCT-15 colon; 10 µM unless noted -68.7% | U251 CNS 4.35% | PC-3 prostate; 10 µM unless noted 2.24% | LOX IMVI melanoma; 10 µM unless noted -85.8% | SK-MEL-28 melanoma; 10 µM unless noted -9.35% | SN12C renal; 10 µM unless noted -80.3% | ACHN renal -23.4% | MOLT-4 leukemia 6.68%

CCOC(=O)/C(=C\c1ccc(-c2ccccc2)cc1)C(C)=O
inactive: HCT-15 colon; 10 µM unless noted 94.5% | HT29 colon; 10 µM unless noted 104% | SNB-75 CNS; 10 µM unless noted 88% | SNB-19 CNS; 10 µM unless noted 99.9% | U251 CNS 103% | PC-3 prostate; 10 µM unless noted 107% | SK-MEL-5 melanoma; 10 µM unless noted 98.7% | UACC-62 melanoma 94.6% | LOX IMVI melanoma; 10 µM unless noted 98.4% | SK-MEL-28 melanoma; 10 µM unless noted 99.1% | SK-MEL-2 melanoma; 10 µM unless noted 104% | EKVX NSCLC 99.2% | SN12C renal; 10 µM unless noted 89.9% | UO-31 renal 82.7% | TK-10 renal; 10 µM unless noted 86.1% | CAKI-1 renal 98.7% | A498 renal; 10 µM unless noted 92.2% | CCRF-CEM leukemia 107% | MOLT-4 leukemia 107%

O=C(Nc1cccc(Br)c1)Oc1cccc2cccnc12
inactive: HCT-15 colon; 10 µM 94.1% | HT29 colon; 10 µM 92.1% | HT29 colon; 100 µM 57.8% | SNB-75 CNS; 10 µM 83.4% | SNB-75 CNS; 100 µM 41.6% | SNB-19 CNS; 10 µM 100% | SNB-19 CNS; 100 µM 48.7% | U251 CNS 21.1% [100 µM] | PC-3 prostate; 10 µM 92.9% | PC-3 prostate; 100 µM 11.7% | SK-MEL-5 melanoma; 10 µM 101% | LOX IMVI melanoma; 10 µM 102% | SK-MEL-28 melanoma; 10 µM 105% | SK-MEL-28 melanoma; 100 µM 48.2% | SK-MEL-2 melanoma; 10 µM 85.8% | SN12C renal; 10 µM 99.4% | TK-10 renal; 10 µM 118% | TK-10 renal; 100 µM 112% | A498 renal; 10 µM 97.5% | A498 renal; 100 µM 98.6% | CCRF-CEM leukemia 14.4% [100 µM]
active: HCT-15 colon; 100 µM 5.53% | SK-MEL-5 melanoma; 100 µM 2.15% | LOX IMVI melanoma; 100 µM -3.16% | SK-MEL-2 melanoma; 100 µM 9.32% | EKVX NSCLC -17.3% [100 µM] | SN12C renal; 100 µM -26.1%

O=C1NC(=O)/C(=C/C=C/c2ccccc2)S1
inactive: HCT-15 colon; 10 µM unless noted 54.1% | HT29 colon; 10 µM unless noted 56.6% | SNB-75 CNS; 10 µM unless noted 59.7% | SNB-19 CNS; 10 µM unless noted 28.3% | U251 CNS 17.1% | PC-3 prostate; 10 µM unless noted 87.5% | SK-MEL-5 melanoma; 10 µM unless noted 25% | LOX IMVI melanoma; 10 µM unless noted 15.8% | SK-MEL-28 melanoma; 10 µM unless noted 84.6% | EKVX NSCLC 62.5% | SN12C renal; 10 µM unless noted 50.6% | UO-31 renal 34.1% | TK-10 renal; 10 µM unless noted 91.8% | CAKI-1 renal 25.5% | A498 renal; 10 µM unless noted 69.7%
active: UACC-62 melanoma 1.33% | SK-MEL-2 melanoma; 10 µM unless noted -6.31% | ACHN renal 9.79%

c1ccc2c(c1)Nc1cc3ccccc3cc1N2
active: SK-MEL-5 melanoma; 10 µM unless noted -75.7%
inactive: HCT-15 colon; 10 µM unless noted 17.5% | HT29 colon; 10 µM unless noted 14.7% | SNB-75 CNS; 10 µM unless noted 32.6% | SNB-19 CNS; 10 µM unless noted 57.1% | U251 CNS 43% | PC-3 prostate; 10 µM unless noted 24.9% | UACC-62 melanoma 52.9% | LOX IMVI melanoma; 10 µM unless noted 11.3% | SK-MEL-28 melanoma; 10 µM unless noted 83.3% | SK-MEL-2 melanoma; 10 µM unless noted 84% | EKVX NSCLC 56.4% | SN12C renal; 10 µM unless noted 54.6% | UO-31 renal 17.6% | TK-10 renal; 10 µM unless noted 93.3% | CAKI-1 renal 38% | A498 renal; 10 µM unless noted 81.9% | CCRF-CEM leukemia 26.5%

Oc1c(Br)cc(Cl)cc1C(c1cc(Cl)cc(Br)c1O)C(Cl)(Cl)Cl
active: PC-3 prostate; 10 µM unless noted 1.63% | SK-MEL-5 melanoma; 10 µM unless noted -64.6% | SK-MEL-2 melanoma; 10 µM unless noted -30.2% | A498 renal; 10 µM unless noted -12.4%
inactive: HCT-15 colon; 10 µM unless noted 17.2% | HT29 colon; 10 µM unless noted 10.1% | SNB-75 CNS; 10 µM unless noted 68.1% | SNB-19 CNS; 10 µM unless noted 24.7% | U251 CNS 15.2% | UACC-62 melanoma 13.3% | LOX IMVI melanoma; 10 µM unless noted 34.3% | SK-MEL-28 melanoma; 10 µM unless noted 38.1% | EKVX NSCLC 15.7% | SN12C renal; 10 µM unless noted 10.8% | UO-31 renal 12.6% | TK-10 renal; 10 µM unless noted 24.5% | ACHN renal 10.5% | MOLT-4 leukemia 14.6%
